Results published in PubChem BioAssay (NCATS).
Inconclusive results are not listed. Where a call stands in place of a potency, no number is given. Activity calls are given as the source filed them. Calls follow the shape of the dose curve; as a rule, active = well fitted inhibition curve with a large enough effect; inconclusive = small, poorly fitted or top-dose-only effect; inactive = flat fitted curve, though single readings scatter.

Each molecule was assayed against DNA repair nuclease/redox regulator APEX1 (Homo sapiens) (UniProt P27695) (assay: qHTS Validation Assay for Inhibitors of the Human Apurinic/apyrimidinic Endonuclease 1 (APE1) (AID 1705;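 also: TAMRA fluorescence gain over two minutes as APE1 cuts a quenched THF abasic duplex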)). Settings: purified APE1 endonuclease activity, fluorescence, titration; series mostly up to 57.1 µM.
Chain of DNA repair nuclease/redox regulator APEX1 (Homo sapiens) (P27695 whole entry, looked up): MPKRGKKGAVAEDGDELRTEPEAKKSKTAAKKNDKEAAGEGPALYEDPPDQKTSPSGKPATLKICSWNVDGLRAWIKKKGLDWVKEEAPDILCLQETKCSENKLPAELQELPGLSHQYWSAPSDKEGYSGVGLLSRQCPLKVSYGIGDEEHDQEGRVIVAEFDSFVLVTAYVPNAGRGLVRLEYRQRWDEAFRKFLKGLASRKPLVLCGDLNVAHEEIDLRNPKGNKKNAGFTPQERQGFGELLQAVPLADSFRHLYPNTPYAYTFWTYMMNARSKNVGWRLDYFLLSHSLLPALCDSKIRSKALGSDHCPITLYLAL
In short: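 qHTS, 1536-well. APE1 + cpd 15 min RT → 50 nM TAMRA/BHQ-2 THF-abasic dsDNA substrate → kinetic fluorescence, 3 reads/60 s; delta(read3−read1) = reaction progress. No-enzyme buffer = negative control.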

Compound	Potency
S=C(S)OC1CC2CC1C1CCCC21 (stereo not given)	inactive
CC(C)(C=O)Cc1cc(C(C)(C)C)c(O)c(C(C)(C)C)c1	inactive
CCN1/C(=C/C(C)=O)Sc2ccc(OC)cc21	inactive
O=c1[nH]c2ccccc2n1CCCN1CCN(C(c2ccccc2)c2ccccc2)CC1	inactive
CCCCCCCCCCCCCCCCCC(=O)NCC(COP(=O)([O-])OCC[N+](C)(C)C)OCC (stereo not given)	inactive
O=C1O/C(=C/Br)CCC1c1cccc2ccccc12 (stereo not given)	inactive
O=C1C(SCCO)=C(SCCO)C(=O)c2ccccc21	inactive
O=c1[nH]c2cc(Cl)c(Cl)cc2[nH]c1=O	inactive
COc1cc(OC)c(/C=C2/C(=O)Nc3ccccc32)c(OC)c1	inactive
CCCCCCCCCCCCCCCCCC(=O)OC(CC(=O)O)C[N+](C)(C)C (stereo not given)	inactive
CC(C)NC[C@H](O)COc1cccc2[nH]ccc12	inactive
O=C1NC(O)=NC1(c1ccccc1)c1ccccc1	inactive
O=C(c1cc(O)c(O)c([N+](=O)[O-])c1)c1ccccc1F	inactive
COc1ccc(NC(=O)/C=C/c2ccc(Cl)cc2)cc1	inactive
CN1CCc2cccc3c2C1Cc1ccc(O)c(O)c1-3 (stereo not given)	inactive
CN(C)c1ccc(/C=C2\C(=O)Nc3ccccc32)cc1	inactive
O=C(/C=C/c1ccc(O)c(O)c1)OCCc1ccccc1	inactive
NC[C@@H]1O[C@H](C23CC4CC(CC(C4)C2)C3)Cc2c1ccc(O)c2O	inactive
CC(C)(C)c1ccc(S(=O)(=O)/C=C/C#N)cc1	inactive
O=S(=O)(c1cccc2c(I)cccc12)N1CCCNCC1	inactive
